Measurements taken from PubChem BioAssay (NCI).
Compounds without any hit were thinned out: in the full panel of roughly 83,000, 20% have a hit.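 Plates (96-well) were seeded with cells, treated with compound at one concentration, and incubated for 48 hours before percent growth was determined.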 Unmarked numbers belong to inactive results. Active and inactive are the calls of the source. Rule for the calls: active = growth percent below 10; inactive = the rest.

test system: SN12C renal; test: NCI-60 one-dose screen, 48 h (100 = growth as untreated, 0 = no growth, -100 = all killed); conditions: 10 µM

**Q.** With `CCOC(=O)c1cc(C(=O)c2cc(OC)c(OC)c(OC)c2)n2ncc3ccccc3c12` as the molecule, how does the growth read?
**A.** Its growth is 101%.

**Q.** Which growth does the source give for `Cc1c(Cl)cccc1NC(=O)CCCl` here?
**A.** The growth was 95.8%.

**Q.** With `Cc1ccc(S(=O)(=O)N(C)CCCCCC(=O)O)cc1` as the molecule, how does the growth read?
**A.** The growth was 106%.

**Q.** Which growth does the source give for `COc1cc(-c2nn(-c3cccc(NC(=O)NCCNS(=O)(=O)c4ccc(Cl)cc4)c3)cc2-c2ccncc2)ccc1Cl` here?
**A.** The growth was 35.5%.

**Q.** With `CC(=O)Oc1cc(OC(C)=O)c2ccccc2c1OC(C)=O` as the molecule, how does the growth read?
**A.** The growth was 87.4%.

**Q.** For `COc1cc(-c2nn(-c3cccc(NC(=O)CN4CCOCC4)c3)cc2-c2cccnc2)ccc1Cl`, which growth is on record?
**A.** Its growth is 85.4%.

**Q.** `Cc1ccc(NCCNCC(C)(C)O)c2c(=O)c3ccc(Cl)cc3sc12` was tested. Which growth did it give?
**A.** Its growth is 34%.

**Q.** Which growth does the source give for `COC(=O)C1(O)NC(=C(C#N)C#N)C(C#N)=C1C(=O)c1ccc(OC)c(OC)c1` (stereo not given) here?
**A.** The growth was 96.7%.

**Q.** For `CCN(CC)CCOc1ccc2c(c1O)C(=O)c1ccccc1C2=O`, which growth is on record?
**A.** Its growth is 76.2%.

**Q.** How did the growth turn out when `COc1cc(-c2nn(-c3ccc(NC(=O)NCCCNC(=O)c4ccccc4)cc3)cc2-c2ccncc2)ccc1Cl` was run?
**A.** The growth was 54.5%.

**Q.** `COc1ccc2nc(-c3ccc(Cl)cc3)cc(-c3nnc(SC/C(=N\O)c4ccccc4)n3-c3ccccc3)c2c1` was tested. Which growth did it give?
**A.** Its growth is 95.8%.

**Q.** For `CCOS(=O)(=O)c1c(C(C)C)cc(C(C)C)cc1C(C)C`, which growth is on record?
**A.** The growth was 98.3%.

**Q.** Which growth does the source give for `O=S(=O)(O)c1cccc(Nc2ccc3ccccc3c2)c1` here?
**A.** The growth was 92.5%.

**Q.** Which growth does the source give for `CN(C)CCCSc1ccccc1NC1=C(Cl)C(=O)C(Nc2ccccc2SCCCN(C)C)=C(Cl)C1=O` here?
**A.** The growth was -61.2% (active).

**Q.** How did the growth turn out when `Brc1ccc2c(c1)-c1ccccc1C1=NCCN12` was run?
**A.** The growth was -7.57% (active).

**Q.** `CC(C)CCN(CCC(C)C)CC(=O)Nc1ccc(S(=O)(=O)c2ccc(NC(=O)CN(CCC(C)C)CCC(C)C)cc2)cc1` was tested. Which growth did it give?
**A.** The growth was 74.6%.

**Q.** Which growth does the source give for `CCNCC(=O)Nc1ccc(C(=O)OCC)cc1` here?
**A.** The growth was 98.6%.

**Q.** For `O=C(NCCCNS(=O)(=O)c1ccc(Cl)cc1)Nc1ccc(-n2cc(-c3ccncc3)c(-c3ccc(Cl)c(O)c3)n2)cc1`, which growth is on record?
**A.** The growth was 46.1%.

**Q.** For `C1CN(CC2CCC(CN3CCOCC3)O2)CCO1` (stereo not given), which growth is on record?
**A.** Its growth is 106%.

**Q.** Which growth does the source give for `CCN(CC)CC(=O)N(CC)c1ccc(C)c(Cl)c1` here?
**A.** Its growth is 101%.

**Q.** Which growth does the source give for `CC(CN(C)C)Oc1ccc(OC(C)CN(C)C)c2c1C(=O)c1ccccc1C2=O` (stereo not given) here?
**A.** The growth was 33.5%.

**Q.** `O=C1c2ccccc2C(=O)c2c1ccc(C(Br)Br)c2[N+](=O)[O-]` was tested. Which growth did it give?
**A.** The growth was 34.4%.

**Q.** With `COc1cc(-c2nn(-c3cccc(NC(=O)CCN4CCN(c5ccccc5)CC4)c3)cc2-c2ccncc2)ccc1Cl` as the molecule, how does the growth read?
**A.** Its growth is 32.4%.

**Q.** For `O=C(Nc1ccc(F)cc1)c1cc2ccccc2cc1O`, which growth is on record?
**A.** Its growth is 79.1%.

**Q.** For `O=C(Nc1ccc2c(O)cc(S(=O)(=O)O)cc2c1)c1ccc([N+](=O)[O-])cc1`, which growth is on record?
**A.** The growth was 98.8%.

**Q.** For `CN(C)CCCOc1cccc(NC2=C(Cl)C(=O)C(Nc3cccc(OCCCN(C)C)c3)=C(Cl)C2=O)c1`, which growth is on record?
**A.** The growth was -69.2% (active).

**Q.** With `COc1cc(OC)c2c(=O)c(O)c(-c3ccccc3)oc2c1` as the molecule, how does the growth read?
**A.** Its growth is 73.3%.

**Q.** `CC(=O)Nc1ccc(CC[C@H]2CCC/C=C/[C@@H]3C[C@H](O)C[C@H]3[C@H](O)/C=C/C(=O)O2)cc1` was tested. Which growth did it give?
**A.** The growth was 5.85% (active).

**Q.** Which growth does the source give for `Nc1ncnc2c1ncn2C1(CO)OCC(O)C(O)C1O` (stereo not given) here?
**A.** The growth was 103%.

**Q.** Which growth does the source give for `O=C(Nc1cccc2c1CCCC2)c1cc2ccccc2cc1O` here?
**A.** The growth was 25.6%.

**Q.** For `CN(C)CCCOc1ccccc1NC1=C(Cl)C(=O)C(Nc2ccccc2OCCCN(C)C)=C(Cl)C1=O`, which growth is on record?
**A.** The growth was -86.7% (active).

**Q.** How did the growth turn out when `O=C(N/N=C/c1ccc([N+](=O)[O-])cc1)c1ccccc1Nc1cccc(C(F)(F)F)c1` was run?
**A.** Its growth is 99.5%.

**Q.** How did the growth turn out when `NNC(=O)Oc1c(Cl)cc(Cl)cc1[N+](=O)[O-]` was run?
**A.** The growth was 111%.

**Q.** How did the growth turn out when `Nc1ccc(/C=N/Nc2ccnc3c(O)cccc23)c2cccnc12` was run?
**A.** The growth was 76.9%.

**Q.** Which growth does the source give for `O=S(=O)(O)c1ccc(Cl)cc1` here?
**A.** The growth was 100%.

**Q.** For `COc1cc(-c2nn(-c3cccc(NC(=O)NCCNC(=O)c4cccc(C(F)(F)F)c4)c3)cc2-c2ccncc2)ccc1Cl`, which growth is on record?
**A.** The growth was 75.2%.

**Q.** With `CCOC(=O)c1cc(C(=O)c2cc(OC)c(OC)c(OC)c2)n2ccc(-c3cc[n+](CC(=O)c4cc(OC)c(OC)c(OC)c4)cc3)cc12` as the molecule, how does the growth read?
**A.** The growth was 84.6%.

**Q.** Which growth does the source give for `CCOC(=O)c1cc(C(=O)c2cc(OC)c(OC)c(OC)c2)n2nc(C)ccc12` here?
**A.** Its growth is 60.1%.

**Q.** Which growth does the source give for `CCOC(=O)c1cc(C(=O)c2ccc(Cl)cc2)n2ccc(-c3cc[n+](CC(=O)c4ccc(OC)cc4)cc3)cc12` here?
**A.** Its growth is 102%.

**Q.** `C/C=C/CSC(C)(C)C(=O)NC` was tested. Which growth did it give?
**A.** Its growth is 106%.
